# Measurements taken from article PMC11006913.
# Residue numbers refer to the chain shown, from its start.
# Experiments:
# Assay in all cases: PBM; 200 nM protein, PBS
# Conditions in all cases: dsDNA, one strand shown
# PAX4 [1] = biological target: T1, PAX4 (Homo sapiens, UniProt O43316 9-242, R200K)
# T1 sequence: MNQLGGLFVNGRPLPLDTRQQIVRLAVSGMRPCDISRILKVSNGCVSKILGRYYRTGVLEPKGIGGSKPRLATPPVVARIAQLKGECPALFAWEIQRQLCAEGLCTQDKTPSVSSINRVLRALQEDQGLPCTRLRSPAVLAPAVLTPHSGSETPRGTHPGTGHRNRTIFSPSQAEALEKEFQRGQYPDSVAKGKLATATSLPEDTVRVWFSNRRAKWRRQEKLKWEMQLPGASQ
# PAX4 [2] = biological target: T2, PAX4 (Homo sapiens, UniProt O43316 9-242)
# T2 sequence: T1 sequence with K192R
# PAX4 [3] = biological target: T3, PAX4 (Homo sapiens, UniProt O43316 9-242, R200Q)
# T3 sequence: T1 sequence with K192Q
# PAX4 [4] = biological target: T4, PAX4 (Homo sapiens, UniProt O43316 9-242, F177V)
# T4 sequence: T1 sequence with F169V, K192R
# PAX4 [5] = biological target: T5, PAX4 (Homo sapiens, UniProt O43316 9-242, F177Y)
# T5 sequence: T1 sequence with F169Y, K192R
# PAX4 [6] = biological target: T6, PAX4 (Homo sapiens, UniProt O43316 9-242, R227W)
# T6 sequence: T1 sequence with K192R, R219W
# PRRX1 [7] = biological target: PRRX1 (Homo sapiens, UniProt P54821 80-166, F113S)
# HOXB6 [8] = biological target: HOXB6 (Homo sapiens, UniProt P17509 132-218, K202E)
# HOXA2 [9] = biological target: HOXA2 (Homo sapiens, UniProt O43364 129-215, R185T)
# HOXA2 [10] = biological target: HOXA2 (Homo sapiens, UniProt O43364 129-215, R185K)
# PROP1 [11] = biological target: PROP1 (Homo sapiens, UniProt O75360 56-141)
# PROP1 [12] = biological target: PROP1 (Homo sapiens, UniProt O75360 56-141, R99H)
# PROP1 [13] = biological target: PROP1 (Homo sapiens, UniProt O75360 56-141, F88S)
# HOXA2 [14] = biological target: HOXA2 (Homo sapiens, UniProt O43364 129-215, Y150S)
# PRRX1 [15] = biological target: PRRX1 (Homo sapiens, UniProt P54821 80-166)
# HOXA2 [16] = biological target: HOXA2 (Homo sapiens, UniProt O43364 129-215)
# HOXB6 [17] = biological target: HOXB6 (Homo sapiens, UniProt P17509 132-218)
# CRX = CRX (Homo sapiens, UniProt O43186 26-111, R41L)
# CRX, sequence (O43186 26-111 R41L): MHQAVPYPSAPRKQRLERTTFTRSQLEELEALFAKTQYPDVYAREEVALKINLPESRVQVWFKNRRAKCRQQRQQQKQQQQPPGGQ
# PRRX1 (Homo sapiens, UniProt P54821 80-166, F113S), sequence (P54821 80-166 F113S): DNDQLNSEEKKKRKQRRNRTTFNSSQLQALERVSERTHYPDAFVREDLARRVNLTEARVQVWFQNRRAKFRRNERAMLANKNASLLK
# PRRX1 (Homo sapiens, UniProt P54821 80-166), sequence (P54821 80-166): as the sequence (P54821 80-166 F113S) above, with S34F counted along it
# HOXA2 (Homo sapiens, UniProt O43364 129-215), sequence (O43364 129-215): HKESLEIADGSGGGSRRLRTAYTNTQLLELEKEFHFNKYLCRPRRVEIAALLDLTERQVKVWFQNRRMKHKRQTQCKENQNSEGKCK
# PROP1 (Homo sapiens, UniProt O75360 56-141, R99H), sequence (O75360 56-141 R99H): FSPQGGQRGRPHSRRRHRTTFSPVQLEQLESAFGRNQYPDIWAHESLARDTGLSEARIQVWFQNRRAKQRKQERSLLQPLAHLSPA
# PROP1 (Homo sapiens, UniProt O75360 56-141, F88S), sequence (O75360 56-141 F88S): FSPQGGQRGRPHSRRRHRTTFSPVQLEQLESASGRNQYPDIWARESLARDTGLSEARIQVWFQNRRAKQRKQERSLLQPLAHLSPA
# HOXA2 (Homo sapiens, UniProt O43364 129-215, R185T), sequence (O43364 129-215 R185T): as the sequence (O43364 129-215) above, with R57T counted along it
# HOXB6 (Homo sapiens, UniProt P17509 132-218, K202E), sequence (P17509 132-218 K202E): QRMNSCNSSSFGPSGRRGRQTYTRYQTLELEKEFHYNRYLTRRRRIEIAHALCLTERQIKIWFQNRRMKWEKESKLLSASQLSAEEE
# HOXA2 (Homo sapiens, UniProt O43364 129-215, Y150S), sequence (O43364 129-215 Y150S): as the sequence (O43364 129-215) above, with Y22S counted along it
# HOXB6 (Homo sapiens, UniProt P17509 132-218), sequence (P17509 132-218): as the sequence (P17509 132-218 K202E) above, with E71K counted along it
# HOXA2 (Homo sapiens, UniProt O43364 129-215, R185K), sequence (O43364 129-215 R185K): as the sequence (O43364 129-215) above, with R57K counted along it
# PROP1 (Homo sapiens, UniProt O75360 56-141), sequence (O75360 56-141): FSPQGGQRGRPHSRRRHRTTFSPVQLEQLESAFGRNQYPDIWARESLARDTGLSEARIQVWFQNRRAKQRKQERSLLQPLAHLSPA
sequence,measurement,setting,value
CGACCTGC,binding signal,PAX4 [1],"9.47 upbm affinity estimate (log intensity, higher = more binding, comparable within an allelic series)"
same,binding signal,PAX4 [2],"9.54 upbm affinity estimate (log intensity, higher = more binding, comparable within an allelic series)"
same,binding signal,PAX4 [3],"9.42 upbm affinity estimate (log intensity, higher = more binding, comparable within an allelic series)"
same,binding signal,PAX4 [4],"9.26 upbm affinity estimate (log intensity, higher = more binding, comparable within an allelic series)"
same,binding signal,PAX4 [5],"9.33 upbm affinity estimate (log intensity, higher = more binding, comparable within an allelic series)"
same,binding signal,PAX4 [6],"9.35 upbm affinity estimate (log intensity, higher = more binding, comparable within an allelic series)"
AGCCTGAG,binding signal,PRRX1 [7],"9.28 upbm affinity estimate (log intensity, higher = more binding, comparable within an allelic series)"
same,binding signal,HOXB6 [8],"8.98 upbm affinity estimate (log intensity, higher = more binding, comparable within an allelic series)"
same,binding signal,HOXA2 [9],"7.3 upbm affinity estimate (log intensity, higher = more binding, comparable within an allelic series)"
same,binding signal,HOXA2 [10],"10.4 upbm affinity estimate (log intensity, higher = more binding, comparable within an allelic series)"
same,binding signal,PROP1 [11],"6.61 upbm affinity estimate (log intensity, higher = more binding, comparable within an allelic series)"
same,binding signal,PROP1 [12],"6.62 upbm affinity estimate (log intensity, higher = more binding, comparable within an allelic series)"
same,binding signal,PROP1 [13],"6.73 upbm affinity estimate (log intensity, higher = more binding, comparable within an allelic series)"
same,binding signal,HOXA2 [14],"10.5 upbm affinity estimate (log intensity, higher = more binding, comparable within an allelic series)"
same,binding signal,PRRX1 [15],"9.12 upbm affinity estimate (log intensity, higher = more binding, comparable within an allelic series)"
same,binding signal,HOXA2 [16],"7.33 upbm affinity estimate (log intensity, higher = more binding, comparable within an allelic series)"
same,binding signal,HOXB6 [17],"8.88 upbm affinity estimate (log intensity, higher = more binding, comparable within an allelic series)"
CGTTGGCC,binding signal,PAX4 [1],"9.3 upbm affinity estimate (log intensity, higher = more binding, comparable within an allelic series)"
same,binding signal,PAX4 [2],"9.3 upbm affinity estimate (log intensity, higher = more binding, comparable within an allelic series)"
same,binding signal,PAX4 [3],"9.53 upbm affinity estimate (log intensity, higher = more binding, comparable within an allelic series)"
same,binding signal,PAX4 [4],"9.43 upbm affinity estimate (log intensity, higher = more binding, comparable within an allelic series)"
same,binding signal,PAX4 [5],"9.4 upbm affinity estimate (log intensity, higher = more binding, comparable within an allelic series)"
same,binding signal,PAX4 [6],"9.45 upbm affinity estimate (log intensity, higher = more binding, comparable within an allelic series)"
ACCGGGGC,binding signal,PAX4 [1],"9.07 upbm affinity estimate (log intensity, higher = more binding, comparable within an allelic series)"
same,binding signal,PAX4 [2],"9.11 upbm affinity estimate (log intensity, higher = more binding, comparable within an allelic series)"
same,binding signal,PAX4 [3],"9.2 upbm affinity estimate (log intensity, higher = more binding, comparable within an allelic series)"
same,binding signal,PAX4 [4],"9.11 upbm affinity estimate (log intensity, higher = more binding, comparable within an allelic series)"
same,binding signal,PAX4 [5],"9.09 upbm affinity estimate (log intensity, higher = more binding, comparable within an allelic series)"
same,binding signal,PAX4 [6],"9.2 upbm affinity estimate (log intensity, higher = more binding, comparable within an allelic series)"
ATTGATTA,binding signal,PRRX1 [7],"11.1 upbm affinity estimate (log intensity, higher = more binding, comparable within an allelic series)"
AAATTAGG,binding signal,PAX4 [1],"11.4 upbm affinity estimate (log intensity, higher = more binding, comparable within an allelic series)"
same,binding signal,PAX4 [2],"11.9 upbm affinity estimate (log intensity, higher = more binding, comparable within an allelic series)"
same,binding signal,PAX4 [3],"11.5 upbm affinity estimate (log intensity, higher = more binding, comparable within an allelic series)"
same,binding signal,PAX4 [4],"10.2 upbm affinity estimate (log intensity, higher = more binding, comparable within an allelic series)"
same,binding signal,PAX4 [5],"10.5 upbm affinity estimate (log intensity, higher = more binding, comparable within an allelic series)"
same,binding signal,PAX4 [6],"10.6 upbm affinity estimate (log intensity, higher = more binding, comparable within an allelic series)"
CGTATTAA,binding signal,PAX4 [1],"11.8 upbm affinity estimate (log intensity, higher = more binding, comparable within an allelic series)"
same,binding signal,PAX4 [2],"12.2 upbm affinity estimate (log intensity, higher = more binding, comparable within an allelic series)"
same,binding signal,PAX4 [3],"11.5 upbm affinity estimate (log intensity, higher = more binding, comparable within an allelic series)"
same,binding signal,PAX4 [4],"10.5 upbm affinity estimate (log intensity, higher = more binding, comparable within an allelic series)"
same,binding signal,PAX4 [5],"11 upbm affinity estimate (log intensity, higher = more binding, comparable within an allelic series)"
same,binding signal,PAX4 [6],"11 upbm affinity estimate (log intensity, higher = more binding, comparable within an allelic series)"
same,binding signal,CRX,"11.2 upbm affinity estimate (log intensity, higher = more binding, comparable within an allelic series)"
ATACATAT,binding signal,PAX4 [1],"10.7 upbm affinity estimate (log intensity, higher = more binding, comparable within an allelic series)"
same,binding signal,PAX4 [2],"10.7 upbm affinity estimate (log intensity, higher = more binding, comparable within an allelic series)"
same,binding signal,PAX4 [3],"10.8 upbm affinity estimate (log intensity, higher = more binding, comparable within an allelic series)"
same,binding signal,PAX4 [4],"10.6 upbm affinity estimate (log intensity, higher = more binding, comparable within an allelic series)"
same,binding signal,PAX4 [5],"10.6 upbm affinity estimate (log intensity, higher = more binding, comparable within an allelic series)"
same,binding signal,PAX4 [6],"10.6 upbm affinity estimate (log intensity, higher = more binding, comparable within an allelic series)"
TAACTCAA,binding signal,PAX4 [1],"10.6 upbm affinity estimate (log intensity, higher = more binding, comparable within an allelic series)"
same,binding signal,PAX4 [2],"10.7 upbm affinity estimate (log intensity, higher = more binding, comparable within an allelic series)"
same,binding signal,PAX4 [4],"10.1 upbm affinity estimate (log intensity, higher = more binding, comparable within an allelic series)"
GGAAGCCC,binding signal,PAX4 [1],"9.27 upbm affinity estimate (log intensity, higher = more binding, comparable within an allelic series)"
same,binding signal,PAX4 [2],"9.25 upbm affinity estimate (log intensity, higher = more binding, comparable within an allelic series)"
same,binding signal,PAX4 [3],"9.38 upbm affinity estimate (log intensity, higher = more binding, comparable within an allelic series)"
same,binding signal,PAX4 [4],"9.32 upbm affinity estimate (log intensity, higher = more binding, comparable within an allelic series)"
same,binding signal,PAX4 [5],"9.3 upbm affinity estimate (log intensity, higher = more binding, comparable within an allelic series)"
same,binding signal,PAX4 [6],"9.35 upbm affinity estimate (log intensity, higher = more binding, comparable within an allelic series)"
AATGCGAT,binding signal,PAX4 [1],"10.8 upbm affinity estimate (log intensity, higher = more binding, comparable within an allelic series)"
same,binding signal,PAX4 [2],"11 upbm affinity estimate (log intensity, higher = more binding, comparable within an allelic series)"
same,binding signal,PAX4 [4],"10.2 upbm affinity estimate (log intensity, higher = more binding, comparable within an allelic series)"
ACGTATTA,binding signal,PAX4 [1],"11.7 upbm affinity estimate (log intensity, higher = more binding, comparable within an allelic series)"
same,binding signal,PAX4 [5],"11 upbm affinity estimate (log intensity, higher = more binding, comparable within an allelic series)"
same,binding signal,PAX4 [6],"11.1 upbm affinity estimate (log intensity, higher = more binding, comparable within an allelic series)"
TGGGCCCA,binding signal,PAX4 [1],"9.53 upbm affinity estimate (log intensity, higher = more binding, comparable within an allelic series)"
same,binding signal,PAX4 [2],"9.41 upbm affinity estimate (log intensity, higher = more binding, comparable within an allelic series)"
same,binding signal,PAX4 [3],"9.57 upbm affinity estimate (log intensity, higher = more binding, comparable within an allelic series)"
same,binding signal,PAX4 [4],"9.2 upbm affinity estimate (log intensity, higher = more binding, comparable within an allelic series)"
same,binding signal,PAX4 [5],"9.37 upbm affinity estimate (log intensity, higher = more binding, comparable within an allelic series)"
same,binding signal,PAX4 [6],"9.35 upbm affinity estimate (log intensity, higher = more binding, comparable within an allelic series)"
GGAAAATA,binding signal,PAX4 [1],"10.5 upbm affinity estimate (log intensity, higher = more binding, comparable within an allelic series)"
same,binding signal,PAX4 [2],"10.7 upbm affinity estimate (log intensity, higher = more binding, comparable within an allelic series)"
same,binding signal,PAX4 [4],"10.1 upbm affinity estimate (log intensity, higher = more binding, comparable within an allelic series)"
same,binding signal,PAX4 [5],"10.1 upbm affinity estimate (log intensity, higher = more binding, comparable within an allelic series)"
GCGAATTA,binding signal,PAX4 [1],"11.6 upbm affinity estimate (log intensity, higher = more binding, comparable within an allelic series)"
same,binding signal,PAX4 [2],"12.1 upbm affinity estimate (log intensity, higher = more binding, comparable within an allelic series)"
same,binding signal,PAX4 [3],"11.5 upbm affinity estimate (log intensity, higher = more binding, comparable within an allelic series)"
same,binding signal,PAX4 [4],"10.3 upbm affinity estimate (log intensity, higher = more binding, comparable within an allelic series)"
same,binding signal,PAX4 [5],"10.8 upbm affinity estimate (log intensity, higher = more binding, comparable within an allelic series)"
same,binding signal,PAX4 [6],"10.8 upbm affinity estimate (log intensity, higher = more binding, comparable within an allelic series)"
GCGAGGCC,binding signal,PAX4 [1],"9.39 upbm affinity estimate (log intensity, higher = more binding, comparable within an allelic series)"
same,binding signal,PAX4 [2],"9.4 upbm affinity estimate (log intensity, higher = more binding, comparable within an allelic series)"
same,binding signal,PAX4 [3],"9.36 upbm affinity estimate (log intensity, higher = more binding, comparable within an allelic series)"
same,binding signal,PAX4 [4],"9.18 upbm affinity estimate (log intensity, higher = more binding, comparable within an allelic series)"
same,binding signal,PAX4 [5],"9.2 upbm affinity estimate (log intensity, higher = more binding, comparable within an allelic series)"
same,binding signal,PAX4 [6],"9.27 upbm affinity estimate (log intensity, higher = more binding, comparable within an allelic series)"
CCGAAGCC,binding signal,PAX4 [1],"9.25 upbm affinity estimate (log intensity, higher = more binding, comparable within an allelic series)"
same,binding signal,PAX4 [2],"9.26 upbm affinity estimate (log intensity, higher = more binding, comparable within an allelic series)"
same,binding signal,PAX4 [3],"9.27 upbm affinity estimate (log intensity, higher = more binding, comparable within an allelic series)"
same,binding signal,PAX4 [4],"9.17 upbm affinity estimate (log intensity, higher = more binding, comparable within an allelic series)"
same,binding signal,PAX4 [5],"9.2 upbm affinity estimate (log intensity, higher = more binding, comparable within an allelic series)"
same,binding signal,PAX4 [6],"9.18 upbm affinity estimate (log intensity, higher = more binding, comparable within an allelic series)"
AGCGCTGC,binding signal,PAX4 [1],"9.36 upbm affinity estimate (log intensity, higher = more binding, comparable within an allelic series)"
same,binding signal,PAX4 [2],"9.27 upbm affinity estimate (log intensity, higher = more binding, comparable within an allelic series)"
same,binding signal,PAX4 [3],"9.34 upbm affinity estimate (log intensity, higher = more binding, comparable within an allelic series)"
same,binding signal,PAX4 [4],"9.36 upbm affinity estimate (log intensity, higher = more binding, comparable within an allelic series)"
same,binding signal,PAX4 [5],"9.24 upbm affinity estimate (log intensity, higher = more binding, comparable within an allelic series)"
same,binding signal,PAX4 [6],"9.35 upbm affinity estimate (log intensity, higher = more binding, comparable within an allelic series)"
